The values that follow come from a collection of fitness landscapes (doi:10.1126/science.1257360).

In all, about 140,000 sequences were measured (“enrichment ratio after two sorts for PhoP signalling”: median about 0, highest 2% from about 11 on). For the sample, the highest values were picked, then their nearest neighbours and some sequences at random.

First the molecules themselves.
B1: PhoQ; a variant is named by its letters at X, in order, P23837 (parent)
chain: MKKLLRLFFPLSLRVRFLLATAAVVLVLSLAYGMVALIGYSVSFDKTTFRLLRGESNLFYTLAKWENNKLHVELPENIDKQSPTMTLIYDENGQLLWAQRDVPWLMKMIQPDWLKSNGFHEIEADVNDTSLLLSGDHSIQQQLQEVREDDDDAEMTHSVAVNVYPATSRMPKLTIVVVDTIPVELKSSYMVWSWFIYVLSANLLLVIPLLWVAAWWSLRPIEALAKEVRELEEHNRELLNPATTRELTSLVRNLNRLLKSERERYDKYRTTLTDLTHSLKTPLXXLQXXLRSLRSEKMSVSDAEPVMLEQISRISQQIGYYLHRASMRGGTLLSRELHPVAPLLDNLTSALNKVYQRKGVNISLDISPEISFVGEQNDFVEVMGNVLDNACKYCLEFVEISARQTDEHLYIVVEDDGPGIPLSKREVIFDRGQRVDTLRPGQGVGLAVAREITEQYEGKIVAGESMLGGARMEVIFGRQHSAPKDE

This experiment covers variants of B1. In words: enrichment ratio after two sorts for PhoP signalling (ratio (wild type AVST 3.29)); higher = more functional. The following applies: with PhoP (E. coli).
For the variant CLFS, the enrichment ratio was at most 0.25.

For the variant WHNW, the enrichment ratio is at most 0.25.

WMSA: the enrichment ratio is at most 0.25.

As to HCSR, the enrichment ratio is at most 0.25.

Consider TYDS, for which the enrichment ratio was at most 0.25.

For the variant MLEL, the enrichment ratio was at most 0.25.

Consider MVYK, for which the enrichment ratio amounted to 17.6.

As to MVHV, the enrichment ratio was at most 0.25.

As for MVYD, the enrichment ratio is at most 0.25.

With MVAN, the enrichment ratio stood at 15.8.

As to GVAN, the enrichment ratio was at most 0.25.

MVWN: the enrichment ratio was found to be 13.3.

Turning to MVNL, the enrichment ratio was at most 0.25.

Turning to MVYI, the enrichment ratio was at most 0.25.

As to MVAV, the enrichment ratio was determined as 11.4.

Regarding MVPY, the enrichment ratio is at most 0.25.

On to MVPA, for which the enrichment ratio was at most 0.25.

As to MVIV, the enrichment ratio was at most 0.25.

Turning to GDLC, the enrichment ratio worked out at 1.96.

LWEG: the enrichment ratio was at most 0.25.

With RTKT, the enrichment ratio was at most 0.25.

As for QLML, the enrichment ratio is at most 0.25.

In the case of KICA, the enrichment ratio is at most 0.25.

For the variant LLMY, the enrichment ratio is at most 0.25.

Regarding FMIW, the enrichment ratio was at most 0.25.

Turning to YMVF, the enrichment ratio was at most 0.25.

As for NLLC, the enrichment ratio was at most 0.25.

Turning to MVMG, the enrichment ratio amounted to 1.65.

As for MVAG, the enrichment ratio was found to be 12.7.

MVTG: the enrichment ratio was at most 0.25.

For LDKC, the enrichment ratio is at most 0.25.

Turning to PPTY, the enrichment ratio is at most 0.25.

TEYH: the enrichment ratio amounted to 20.6.

Consider TETH, for which the enrichment ratio is 10.3.

Regarding TEES, the enrichment ratio is at most 0.25.

For TEGH, the enrichment ratio worked out at 18.1.

For TEGP, the enrichment ratio is at most 0.25.

Consider QEIH, for which the enrichment ratio was at most 0.25.

Regarding TESH, the enrichment ratio was determined as 32.2.

NESH: the enrichment ratio is at most 0.25.

In the case of HPGH, the enrichment ratio is at most 0.25.

Take TEIH: the enrichment ratio was determined as 11.4.

Regarding VEIH, the enrichment ratio is at most 0.25.

Turning to HPYH, the enrichment ratio is at most 0.25.

For DYRT, the enrichment ratio was at most 0.25.

Take NIFH: the enrichment ratio was at most 0.25.

Consider YEYG, for which the enrichment ratio was at most 0.25.

In the case of KSWM, the enrichment ratio was at most 0.25.

As to TSGM, the enrichment ratio came out at 19.2.

In the case of KSGM, the enrichment ratio is at most 0.25.

As to NSAM, the enrichment ratio was at most 0.25.

TSAM: the enrichment ratio turned out to be 13.8.

Regarding MMWM, the enrichment ratio is at most 0.25.

Regarding KSAM, the enrichment ratio was at most 0.25.

Consider NVTM, for which the enrichment ratio was at most 0.25.

Take TSTM: the enrichment ratio was found to be 25.6.

In the case of MMTM, the enrichment ratio is 10.9.

Turning to MMGM, the enrichment ratio was 1.99.

Take TSWM: the enrichment ratio was 16.2.

On to HFPI, for which the enrichment ratio is at most 0.25.

For the variant TFKM, the enrichment ratio is at most 0.25.

As to INVC, the enrichment ratio is at most 0.25.

With KVGI, the enrichment ratio is at most 0.25.

Consider GLDQ, for which the enrichment ratio was at most 0.25.

With DESQ, the enrichment ratio is at most 0.25.

Regarding RFAC, the enrichment ratio was at most 0.25.

Turning to STMF, the enrichment ratio worked out at 11.1.

As to SEGF, the enrichment ratio came to 12.8.

Turning to STGF, the enrichment ratio was determined as 11.4.

Turning to STHF, the enrichment ratio is at most 0.25.

As to SQGF, the enrichment ratio stood at 0.381.

Turning to KYGF, the enrichment ratio was at most 0.25.

As to SEMF, the enrichment ratio was 20.6.

SRGF: the enrichment ratio stood at 0.392.

KYMF: the enrichment ratio was at most 0.25.

With MQAN, the enrichment ratio was found to be 2.41.

In the case of VFHF, the enrichment ratio is at most 0.25.

Take QYTY: the enrichment ratio was at most 0.25.

As for GGWG, the enrichment ratio was at most 0.25.

Take IALA: the enrichment ratio is at most 0.25.

For the variant AVFF, the enrichment ratio is at most 0.25.

On to YVCH, for which the enrichment ratio is 0.383.

On to GERH, for which the enrichment ratio was at most 0.25.

DKRH: the enrichment ratio was at most 0.25.

Take LTLM: the enrichment ratio was found to be 2.03.

As to GYLM, the enrichment ratio was at most 0.25.

As to GMLM, the enrichment ratio amounted to 1.25.

As for SLLM, the enrichment ratio came out at 6.84.

As to GALM, the enrichment ratio came to 12.1.

With SFLM, the enrichment ratio was 4.5.

Regarding GTLM, the enrichment ratio was 14.5.

As to SELM, the enrichment ratio came out at 15.6.

As for SNLM, the enrichment ratio was found to be 12.

For the variant SILM, the enrichment ratio is 0.906.

Turning to SRLM, the enrichment ratio was 8.53.

For HILM, the enrichment ratio was at most 0.25.

For the variant SPGC, the enrichment ratio is at most 0.25.

For GWTC, the enrichment ratio is at most 0.25.

For WFGV, the enrichment ratio is at most 0.25.

IFGQ: the enrichment ratio is at most 0.25.

For the variant VSCI, the enrichment ratio is 7.51.

Turning to VLVC, the enrichment ratio was at most 0.25.

SCAA: the enrichment ratio was found to be 5.68.

In the case of PIFW, the enrichment ratio was found to be 1.39.

With LQRE, the enrichment ratio was at most 0.25.

As for NQHW, the enrichment ratio is at most 0.25.

As for SALM, the enrichment ratio amounted to 12.7.

As for QCLM, the enrichment ratio was at most 0.25.

On to YTLM, for which the enrichment ratio was determined as 9.3.

IILM: the enrichment ratio came to 0.265.

For the variant GCLM, the enrichment ratio is 16.5.

As for TTLM, the enrichment ratio was 16.5.

On to VCLM, for which the enrichment ratio amounted to 4.34.

In the case of KQLM, the enrichment ratio is at most 0.25.

As for ITLM, the enrichment ratio worked out at 8.61.

Regarding ATLM, the enrichment ratio was 21.4.

Turning to YLIN, the enrichment ratio is at most 0.25.

As for MTRF, the enrichment ratio is at most 0.25.

In the case of FHGK, the enrichment ratio was at most 0.25.

Turning to PTLY, the enrichment ratio was at most 0.25.

Take EFRH: the enrichment ratio was at most 0.25.

Consider APYT, for which the enrichment ratio was at most 0.25.

Turning to YSRL, the enrichment ratio is at most 0.25.

As for LVSS, the enrichment ratio was at most 0.25.

Turning to DSTR, the enrichment ratio is at most 0.25.

As for IRCW, the enrichment ratio was at most 0.25.

TYHN: the enrichment ratio was at most 0.25.

Regarding GEDL, the enrichment ratio is at most 0.25.

Regarding GIPM, the enrichment ratio was at most 0.25.

Take GFLM: the enrichment ratio is 2.69.

GILM: the enrichment ratio is 15.7.

As to VFLM, the enrichment ratio was at most 0.25.

As to MNLM, the enrichment ratio came out at 15.1.

On to GNLM, for which the enrichment ratio is 17.5.

In the case of VYLM, the enrichment ratio was at most 0.25.

Consider LNLM, for which the enrichment ratio was at most 0.25.

For TNLM, the enrichment ratio amounted to 2.74.

As for VNLM, the enrichment ratio worked out at 22.6.

Consider MCLM, for which the enrichment ratio was found to be 6.74.

Take GIYR: the enrichment ratio was at most 0.25.

As to AYGP, the enrichment ratio is at most 0.25.

Take WTPP: the enrichment ratio was at most 0.25.

Regarding ECHD, the enrichment ratio was at most 0.25.

On to DMYC, for which the enrichment ratio is at most 0.25.

In the case of TAWF, the enrichment ratio was determined as 5.36.

For GYWP, the enrichment ratio is at most 0.25.

For the variant GPLY, the enrichment ratio was at most 0.25.

For STLM, the enrichment ratio stood at 11.2.

MNIM: the enrichment ratio stood at 12.3.

Consider GKVM, for which the enrichment ratio was at most 0.25.

Regarding GKLA, the enrichment ratio was at most 0.25.

On to MTLM, for which the enrichment ratio was found to be 13.8.

With GKLM, the enrichment ratio is 12.5.

With MPLM, the enrichment ratio was at most 0.25.

For the variant MNPM, the enrichment ratio was at most 0.25.

With MNCK, the enrichment ratio was at most 0.25.

For the variant MMLM, the enrichment ratio was at most 0.25.

Take SPLM: the enrichment ratio is at most 0.25.
